The target in assay [1] is Cellular tumor antigen p53 (Homo sapiens) (UniProt P04637). Briefly: Primary qHTS for small molecule compounds that upregulate eGFP-tagged delta133p53alpha (in N-terminal) cells. (AID 2060322). Further: nearly all actives have a fitted effect of over 75% in size. Further: potency means the concentration at half of the fitted maximal effect.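 On activation: series mostly up to about 56 µM; 0% = DMSO vehicle and 100% = reference activator.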 As to conditions: NCI-H358 eGFP-delta133p53alpha fluorescence, 24 h; activation: stronger effect = higher value. The method in brief: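 NCI-H358 cells pre-induced 24 h with 10 ng/ml doxycycline to express N-terminal eGFP-delta133p53alpha, then dosed 24 h at 37C without doxycycline; fixed, Hoechst-stained, GFP intensity by laser scanning cytometry, normalized to DMSO (0%) and 57.5 uM 5-azacytidine (100%).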
Sequence of Cellular tumor antigen p53 (Homo sapiens) (P04637 whole entry, looked up): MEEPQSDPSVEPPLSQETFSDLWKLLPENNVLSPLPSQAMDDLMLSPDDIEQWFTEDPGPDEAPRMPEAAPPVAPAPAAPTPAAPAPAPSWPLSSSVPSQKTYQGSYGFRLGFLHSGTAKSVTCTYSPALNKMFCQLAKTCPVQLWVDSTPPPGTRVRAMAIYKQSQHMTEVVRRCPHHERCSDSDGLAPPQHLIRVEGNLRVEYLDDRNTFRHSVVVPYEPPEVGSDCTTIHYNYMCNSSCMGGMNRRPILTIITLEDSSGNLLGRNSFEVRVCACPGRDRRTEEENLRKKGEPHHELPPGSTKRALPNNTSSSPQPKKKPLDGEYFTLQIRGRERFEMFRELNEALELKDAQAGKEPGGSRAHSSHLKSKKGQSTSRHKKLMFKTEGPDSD
In general terms: Quantitative high-throughput screening tests each substance at several concentrations.

The nature of assay [2]: BET inhibitor-based combinations targeting novel dependencies in MECOM-rearranged (r) AML: SET-2 cell line (AID 2202231).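 Further: plate controls were DMSO treated cells for no effect and wells without cells for full effect; nearly all actives have a fitted effect of over 35% in size.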 As to conditions: SET-2 AML cells viability, CellTiter-Glo luminescence, 48 h; viability: stronger effect = lower value, series mostly up to about 46 µM. The procedure, abridged:
(§1)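 Cells were plated at 500 per well and exposed to an 11-point dose series of each drug for 48 hr. Viability was measured by CellTiter-Glo luminescence, normalized to DMSO and empty-well controls, and summarized as AUC and per-cell-line Z-AUC.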
(Cellular ATP, detected with luciferase, serves as a proxy for viable cell number.)

Assay [3] can be described thus: BET inhibitor-based combinations targeting novel dependencies in MECOM-rearranged (r) AML: MV-4-11 cell line (AID 2202233). Further: nearly all actives have a fitted effect of over 45% in size. Further: potency means the concentration at half of the fitted maximal effect. The method in brief:
(§2)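 Activity is given as area under the curve and as Z-AUC, mean-centred within each cell line. It comes from 11-point dose curves normalized to DMSO and empty wells. CellTiter-Glo luminescence was read after 48 hr drug exposure of 500 cells/well.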

The nature of assay [4]: BET inhibitor-based combinations targeting novel dependencies in MECOM-rearranged (r) AML: HNT-34 cell line (AID 2202234). Further: nearly all actives have a fitted effect of over 35% in size. Further: potency means the concentration at half of the fitted maximal effect. The procedure, abridged:
as §2

The nature of assay [5]: BET inhibitor-based combinations targeting novel dependencies in MECOM-rearranged (r) AML: UCSD-AML1 cell line (AID 2202235). Further: nearly all actives have a fitted effect of over 40% in size. Further: potency means the concentration at half of the fitted maximal effect. The procedure, abridged: as §2
The nature of assay [6]: BET inhibitor-based combinations targeting novel dependencies in MECOM-rearranged (r) AML: AML-191 cell line (AID 2202236; further: nearly all actives have a fitted effect of over 35% in size; further: potency means the concentration at half of the fitted maximal effect). The procedure, abridged: as §1
Assay [7] can be described thus: BET inhibitor-based combinations targeting novel dependencies in MECOM-rearranged (r) AML: AML-194 cell line (AID 2202237;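 further: plate controls were vehicle wells for no effect and wells without cells for full effect; nearly all actives have a fitted effect of over 40% in size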). The method in brief: as §1
The nature of assay [8]: BET inhibitor-based combinations targeting novel dependencies in MECOM-rearranged (r) AML: OCI-AML3 cell line (AID 2202232). Further: nearly all actives have a fitted effect of over 35% in size. Further: potency means the concentration at half of the fitted maximal effect. To be noted: Potency: OCI-AML3 viability. The procedure, abridged:
as §1

Where “and” joins values, the source holds several entries; their conditions need not be identical. Identical values can stand only once. Results filed as inconclusive are left out. Unmarked numbers belong to inactive results. Calls of active or inactive are those of the source. The call rests on the fitted dose curve; in most records, active means well fitted curve in the direction sought with a large enough effect; inconclusive means small, poorly fitted or top-dose-only effect, or another doubt; inactive means no such curve, though single readings can be large; an effect the other way counts as inactive or inconclusive.

As a reminder, the viability is a read-out of living cells in per cent, often relative to untreated cells. Take `Cc1nnc(NS(=O)(=O)c2ccc(N)cc2)s1`: the activation in assay [1] is -14.2% and -3.76%. The viability in assay [2] was 113%. The Potency entry in assay [3], in assay [4], in assay [5], in assay [6] and in assay [7] was “inactive” throughout.
`N=C(N)c1ccc2cc(OC(=O)c3ccc(N=C(N)N)cc3)ccc2c1`: in assay [1], the activation was -10.5%. Also, the viability in assay [2] was 105%. In addition, the Potency in assay [5] and in assay [6] was 23500 nM (active) in each case.
On to `CCCCCCOC(=O)NC(=N)c1ccc(NCc2nc3cc(C(=O)N(CCC(=O)OCC)c4ccccn4)ccc3n2C)cc1`, for which, in assay [1], the activation was -36.8%. For the same molecule, in assay [8], the Potency is 8330 nM (active).
For `CC(C)Oc1ccc2c(=O)c(-c3ccccc3)coc2c1`, the activation in assay [1] is -6.21% and -9.21% and 6.6%. Further, the viability in assay [2] is 108%. Further, the Potency result in assay [4], in assay [5] and in assay [7] was “inactive” in each case.
Take `CC(Cc1ccc(O)c(O)c1)(NN)C(=O)O` (configuration not stated): the activation in assay [1] is -5.67%. The Potency entry in assay [8], in assay [3], in assay [4], in assay [5] and in assay [6] was “inactive” in each case.
`COC(=O)C1=C(C)NC(C)=C(C(=O)OCCN2CCN(C(c3ccccc3)c3ccccc3)CC2)C1c1cccc([N+](=O)[O-])c1` (configuration not stated): in assay [1], the activation is -17.6%. In addition, the Potency in assay [8] is 20900 nM (active); in assay [3], 18600 nM (active); in assay [4], 23500 nM (active); in assay [6], 26300 nM (active). Further, the Potency entry in assay [5] is “inactive”.
Take `CC[C@H](NC(C)C)[C@H](O)c1ccc(O)c2[nH]c(=O)ccc12`: in assay [1], the activation is -13% and -16.9%. Further, in assay [2], the viability is 117%. The Potency result in assay [4], in assay [5], in assay [6] and in assay [7] was “inactive” in each case.
For the molecule `CO[C@@H](C(=O)N1Cc2[nH]nc(NC(=O)c3ccc(N4CCN(C)CC4)cc3)c2C1)c1ccccc1`, the activation in assay [1] was 20.9%. For the same molecule, the Potency was 1860 nM (active) in assay [8], 148 nM (active) in assay [3], 105 nM (active) in assay [4] and 148 nM (active) in assay [5].
As to `COc1ccc(-c2cc(=O)c3c(O)cc(O[C@@H]4O[C@H](CO[C@@H]5O[C@@H](C)[C@H](O)[C@@H](O)[C@H]5O)[C@@H](O)[C@H](O)[C@H]4O)cc3o2)cc1O`, the activation in assay [1] was 25.9%. In addition, the Potency entry in assay [8], in assay [3], in assay [4], in assay [5], in assay [6] and in assay [7] was “inactive” each time.
On to `CC(C)(C)c1cc(C(C)(C)C)c(NC(=O)c2c[nH]c3ccccc3c2=O)cc1O`, for which the activation in assay [1] was 27.3%. The values for the Potency in assay [8] and in assay [3] were 20900 nM (active) and 23500 nM (active), respectively.
Turning to `COc1ccccc1C(=O)Nc1cc2c(cc1N1CCCCC1)n(C)c(=O)n2C`, the activation in assay [1] is -12.3%. For the same molecule, the viability in assay [2] is 101%. Further, the Potency result in assay [4], in assay [5], in assay [6] and in assay [7] was “inactive” throughout.
In the case of `COc1cc([C@H]2Oc3cc([C@H]4Oc5cc(O)cc(O)c5C(=O)[C@@H]4O)ccc3O[C@@H]2CO)ccc1O`, the activation in assay [1] was -20.1%. For the same molecule, the viability in assay [2] is 119%. For the same molecule, the Potency result in assay [7] is “inactive”.
As for `Cc1cc([C@@H](C)Nc2ccccc2C(=O)O)c2nc(N3CCOCC3)cc(=O)n2c1`, the activation in assay [1] was 14.9%. Besides, the Potency in assay [8] was 1320 nM (active); in assay [3], 6610 nM (active).
`Cc1[nH]nc2ccc(-c3cncc(OC[C@@H](N)Cc4ccccc4)c3)cc12`: the Potency in assay [1] was 21700 nM (active); in assay [8], 1180 nM (active); in assay [3], 132 nM (active); in assay [4], 662 nM (active); in assay [5] it was 468 nM (active); in assay [6] it was 833 nM (active).
Consider `COC(=O)Nc1ccc(-c2nc(N3CCOCC3)c3cnn(C4CCN(C(=O)OC)CC4)c3n2)cc1`, for which the activation in assay [1] is 11.3%. Further, the Potency in assay [8] was 4170 nM (active); in assay [3] it was 1180 nM (active).
With `CC(=O)Oc1cc2c(s1)CCN(C(C(=O)C1CC1)c1ccccc1F)C2` (configuration not stated), in assay [1], the activation was 29.4%. The viability in assay [2] was 102%. In addition, the Potency entry in assay [4], in assay [6] and in assay [7] was “inactive” throughout.
With `CO[C@@H]1[C@H](N(C)C(=O)c2ccccc2)C[C@H]2O[C@]1(C)n1c3ccccc3c3c4c(c5c6ccccc6n2c5c31)C(=O)NC4`, the activation in assay [1] was 25.1%. Further, the Potency in assay [8] was 3320 nM (active); in assay [3], 93.4 nM (active).
`CCOC(=O)c1c(C)n(C)c2ccc(O)cc12`: the activation in assay [1] was 6.69% and -7.58%. For the same molecule, in assay [2], the viability was 110%. For the same molecule, the Potency result in assay [4], in assay [5] and in assay [7] was “inactive” each time.
As to `NC(=O)N1CCC(CC(=O)N2CCC([C@H]3c4ncc(Br)cc4CCc4cc(Cl)cc(Br)c43)CC2)CC1`, in assay [1], the activation was 7.44%. The Potency in assay [8] is 1180 nM (active); in assay [3], 16600 nM (active); in assay [4], 11800 nM (active).
As for `Oc1cccc(-c2nc(N3CCOCC3)c3oc4ncccc4c3n2)c1`, the activation in assay [1] was 27.8%. Also, the Potency in assay [8] was 66.1 nM (active); in assay [3], 52.5 nM (active).
In the case of `NC(=O)Nc1sc(-c2ccc(F)cc2)cc1C(N)=O`, in assay [1], the activation is -16.3%. Further, the Potency is 2350 nM (active) in assay [8], 1860 nM (active) in assay [3], 1660 nM (active) in assay [4] and 1860 nM (active) in assay [5].

These data come from PubChem BioAssay (NCATS).
